EWS-Fli inh: inhibitors of EWS/Fli oncoprotein transcriptional activity. A673 NR0B1-luciferase reporter, viability-normalised. inhibition, % at 12.6 µM. 350,000 tested, 0.67% active. AID 651661;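 active means mean inhibition of at least 50% after viability correction, with every replicate also passing that limit; inconclusive means mean reaches 50% but only one of two replicates passes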;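 further: firefly luciferase signal divided by Alamar Blue viability fluorescence both relative to DMSO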
EBV LMP1 NFkB: Epstein-Barr LMP1 NF-kappaB reporter inhibition; LMP1-induced NF-kappaB luciferase reporter cells, luminescence; 350,000 tested, 0.69% active; AID 504558; inhibition, % at 12.5 µM; in the data active means inhibition above about 41%; inconclusive means no clear call, values can overlap the other calls
LGR2 inh: blocks bursicon-induced cAMP signaling via Drosophila LGR2. HEK293 LGR2, CRE-luciferase, bursicon-stimulated, 4 h. inhibition, % at 9.99 µM. 380,000 tested, 0.35% active. AID 720647;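 active means drop in luminescence signal, shown as inhibition above about 50% in the replicate tests, limit read from the data, passing the limit was not always enough; inconclusive means probably only some replicates passing the limit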;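 further: agonist challenge used bursicon conditioned medium at about half maximal strength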
TRPM1 prom inh: reduces MITF-dependent TRPM1 promoter luciferase signal; inhibition, % at 12.5 µM; 330,000 tested, 0.83% active; SK-MEL-5 TRPM1 promoter luciferase, 24 h; AID 488899;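 active means mean inhibition across replicates of 60% or more, whatever share of single replicates reaches that level; inconclusive means some that reach 60%, reason not given; inactive means mean inhibition across replicates below 60%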
PAX8 inh HTS: lowers PAX8-driven luciferase in RMG-I cells; RMG-I TPO-luciferase reporter, SteadyGlo, 24 h; inhibition, % at 12.6 µM; 360,000 tested, 1.2% active;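 active means mean replicate inhibition at least 60% with every replicate also reaching 60%; inconclusive means only one of the two criteria is met; inactive means mean below 60% and not all replicates reaching 60%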;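 further: luciferase light reporting Pax8 driven TPO promoter activity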
Shn3 3UTR inh: reduces Shn3 3'UTR luciferase signal in osteoblasts; Clone20 osteoblast Shn3 3'UTR firefly luciferase, 24 h; inhibition, % at 12.5 µM; 360,000 tested, 0.52% active; AID 588674;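 active means mean inhibition of at least 75% with every replicate also reaching 75%; inconclusive means mean inhibition at least 75% but some replicate below; inactive means mean inhibition below 75%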
Each line names hits and unclear results; the compound was inactive in the other large screens. Only some compounds are listed: those with a hit (about 2.2% of all), similar ones and a draw of the others.

CN1[C@H](C(=O)NCCCN2CCOCC2)[C@@H](CO)[C@@H]2Cn3c(ccc(/C=C/c4ccccc4)c3=O)[C@@H]21	none (no result: EBV LMP1 NFkB, TRPM1 prom inh, Shn3 3UTR inh)
COCC(=O)Nc1ccc2c(c1)[C@H]1C[C@H](CC(=O)NCCN3CCCCC3)O[C@@H](CO)[C@H]1O2	none (no result: EBV LMP1 NFkB, TRPM1 prom inh, Shn3 3UTR inh)
Cc1cccc(NC(=S)N/N=C/c2cccc(O)c2)c1C	EWS-Fli inh 64.4
O=C(Nc1ccc(F)cc1)N1CC(=O)N2[C@@H](CO)[C@@H](c3ccc(C#Cc4ccc(F)cc4)cc3)[C@@H]2C1	PAX8 inh HTS 119 (no result: EBV LMP1 NFkB, TRPM1 prom inh, Shn3 3UTR inh)
CCOC(=O)c1sc(N(Cc2ccccc2)C(=O)CCl)nc1C	EWS-Fli inh 57
COc1ccc([Si](C)(C)[C@@H]2[C@@H](CC(=O)N3Cc4ccccc4C[C@H]3CO)O[C@]3(C(=O)N(C)c4c(Br)cc(C)cc43)[C@H]2C)cc1	PAX8 inh HTS 81 (no result: EBV LMP1 NFkB, LGR2 inh, TRPM1 prom inh, Shn3 3UTR inh)
COc1ccccc1-c1cnc2c(c1)C(=O)N([C@@H](C)CO)C[C@@H](C)[C@@H](CN(C)Cc1ccncc1)O2	none (no result: EBV LMP1 NFkB, TRPM1 prom inh, PAX8 inh HTS, Shn3 3UTR inh)
Cc1nc2cc(-c3ccccc3)sc2c(=O)n1N	EWS-Fli inh 75.7, EBV LMP1 NFkB 73.8, LGR2 inh 98.3, TRPM1 prom inh 89.5, PAX8 inh HTS 75.5
COc1ccccc1OCC(=O)N/N=C/C=C/c1ccc([N+](=O)[O-])o1	TRPM1 prom inh 76
Cc1cccc(/C(N)=N/OC(=O)c2ccc(Br)o2)c1	none (no result: EWS-Fli inh)
CC(C)(C)c1ccc(C(=O)O/N=C(\N)c2ccccn2)cc1	EWS-Fli inh 74.9, EBV LMP1 NFkB 73.8, LGR2 inh 101.8, TRPM1 prom inh 77.7, PAX8 inh HTS 69.5
Fc1ccc(NC(=S)NNc2ncc(C(F)(F)F)cc2Cl)c(F)c1	EBV LMP1 NFkB 45.1, TRPM1 prom inh inconclusive, PAX8 inh HTS 85.4
CC(C)(C)c1ccc(-c2cnco2)cc1	none
COc1ccc([Si](C)(C)[C@@H]2[C@@H](CCO)O[C@]3(C(=O)N(Cc4ccc(NC(=O)[C@H](C)O)cc4)c4ccccc43)[C@H]2C)cc1	PAX8 inh HTS 101 (no result: EBV LMP1 NFkB, LGR2 inh, TRPM1 prom inh, Shn3 3UTR inh)
CC1=C(C(=O)Nc2cccc(F)c2)C(c2ccsc2)C2=C(CC(C)(C)CC2=O)N1 (configuration not stated)	EWS-Fli inh 54
CCCNC(=O)NC[C@@H]1CC[C@H]2[C@H](CN2C(=O)C2CCOCC2)O1	none (no result: EBV LMP1 NFkB, LGR2 inh, TRPM1 prom inh, Shn3 3UTR inh)
CCC(=NCCc1c(C)[nH]c2ccc(OC(F)(F)F)cc12)C1=C(O)CC(c2ccccc2)CC1=O (configuration not stated)	EWS-Fli inh 51
O=C1N(c2ccccc2)C[C@@H]2C[C@@H](c3cc4ccccc4o3)N3CCC[C@@]123	EBV LMP1 NFkB 90.1, LGR2 inh 90.1, PAX8 inh HTS 97.7, Shn3 3UTR inh 97.2
Cc1ccc(S(=O)(=O)N[C@H]2CC[C@@H](CCNC(=O)C3CC3)O[C@H]2CO)cc1	none (no result: EBV LMP1 NFkB, TRPM1 prom inh, PAX8 inh HTS, Shn3 3UTR inh)
COc1ccccc1C#Cc1ccc2c(c1)O[C@@H](CN(C)Cc1ccccc1)[C@H](C)CN([C@H](C)CO)S2(=O)=O	none (no result: EBV LMP1 NFkB, TRPM1 prom inh, PAX8 inh HTS, Shn3 3UTR inh)
CO[C@@H]1CN(C)C(=O)c2ccc(NC(=O)Nc3ccccc3F)cc2OC[C@@H](C)N(C)C[C@@H]1C	none (no result: EBV LMP1 NFkB, TRPM1 prom inh, PAX8 inh HTS, Shn3 3UTR inh)
COC(=O)[C@H]1[C@H](CO)[C@H]2Cn3c(ccc(-c4cccc(F)c4)c3=O)[C@H]2N1S(C)(=O)=O	none (no result: EBV LMP1 NFkB, TRPM1 prom inh, PAX8 inh HTS, Shn3 3UTR inh)
C=CCN1C(=O)[C@]2(O[C@H](CCO)[C@@H]([Si](C)(C)c3ccc(OC)cc3)[C@@H]2C)c2cc(I)ccc21	PAX8 inh HTS 105 (no result: EBV LMP1 NFkB, LGR2 inh, TRPM1 prom inh, Shn3 3UTR inh)
Cc1ccc2[nH]c3c(N4CCN(Cc5ccccc5)CC4)ncnc3c2c1	EBV LMP1 NFkB 57.8, Shn3 3UTR inh 90.2 (no result: EWS-Fli inh, LGR2 inh, PAX8 inh HTS)
Cc1cccc(N2CCN(C(=O)c3cc(S(=O)(=O)N4CCCC4)cn3C)CC2)c1C	EWS-Fli inh 65.2 (no result: TRPM1 prom inh)
CCCCNC(=O)C1CCN(S(=O)(=O)c2ccc3c(c2)CC(C)N3C(=O)C2CC2)CC1 (configuration not stated)	none
COc1ccc(-n2nnnc2S(=O)(=O)Cc2ccc(C(=O)O)cc2)cc1	none (no result: EWS-Fli inh, LGR2 inh, PAX8 inh HTS)
C[C@@H]1CN([C@H](C)CO)C(=O)c2cc(-c3cccc(C(=O)N(C)C)c3)cnc2O[C@H]1CN(C)S(=O)(=O)c1cccc(F)c1	none (no result: EBV LMP1 NFkB, TRPM1 prom inh, PAX8 inh HTS, Shn3 3UTR inh)
NS(=O)(=O)c1ccc(CCNCc2cc(Br)ccc2OCc2ccccc2F)cc1	LGR2 inh inconclusive, Shn3 3UTR inh 86
CC1CCC(C(C)C)C(OC(=O)C[n+]2cc(-c3ccc(Cl)cc3)n3c2CCC3)C1 (configuration not stated)	none
